Source: PubChem BioAssay (Tox21)
Inconclusive results are not listed. Activity calls are given as the source filed them. Calls follow the shape of the dose curve; as a rule, active = well fitted cell-killing curve with a large enough effect in the repeat runs; inconclusive = weak or mixed curves, or effect the other way; inactive = no such curve, though single readings can be large or run the other way. Where a SMILES comes first, the peptide text is derived from it. [ ]: non-standard residue; d: D form. pGlu = O=C1CC[C@@H](C(=O)O)N1

Assay: qHTS assay for small molecule activators of the heat shock response signaling pathway - cell viability counter screen (AID 743209); also: nearly all actives have a fitted effect of over 50% in size
Conditions: HSE-bla HeLa viability, CellTiter-Glo luminescence, 5 h; series mostly up to 62.6 µM
Text: U.S. Tox21 Program National Center for Advancing Translational Sciences [NCATS] NIH Chemical Genomics Center [NCGC] U.S. Environmental Protection Agency [EPA] National Institutes of Environmental Health Sciences [NIEHS] National Toxicology Program [NTP] U.S. Food and Drug Administration [FDA] Tox21 Assay Overview: Various chemicals, environmental and physiological stress conditions may lead to the activation of heat shock response/ unfolded protein response (HSR/UPR). There are three heat shock transcription factors (HSFs) (HSF-1, -2, and -4) mediating transcriptional regulation of the human HSR. To identify the compounds that activate HSR signaling, HSE-bla HeLa cell line (Invitrogen, Carlsbad, CA, USA) containing a beta-lactamase reporter gene under the control of the heat shock response elements was used to screen Tox21 10K compound library. The cytotoxicity of the Tox21 compound library against the HSE-bla HeLa cell line was tested in parallel by measuring the cell viability using CellTiter-Glo assay (Promega, Madison, WI) in the same wells.
Tox21 Assay Protocol Summary: The CellSensor HSE-bla HeLa cells (Invitrogen, Carlsbad, CA, USA) were dispensed at 1500 cells/6uL/well into 1536-well black wall/clear bottom plates using a Multidrop combi (Thermo Fisher Scientific, Waltham, MA) dispenser. After the assay plates were incubated at 37 C and 5% CO2 overnight, 23 nL of compounds dissolved in DMSO, positive controls or DMSO only was transferred to the assay plate by a Pintool station (Kalypsys, San Diego, CA). The plates were incubated at 37 C for 5 h. After 1 uL of LiveBLAzerTM B/G FRET substrate was added using a Flying Reagent Dispenser (FRD, Beckman Coulter, Indianapolis, IN, USA), the plates were incubated at room temperature for 2.5 h, and fluorescence intensity was measured by an Envision plate reader (PerkinElmer, Shelton, CT). For cell viability readout that measures cytotoxicity, 3 ul/well of CellTiter-Glo reagent was added into the assay plates using a FRD. After 30 min incubation at room temperature, the luminescence intensity in the plates was measured using a ViewLux (PerkinElmer) plate reader.

Row | SMILES | outcome
1 | CNCC(O)c1ccc(O)c(O)c1 (stereo not given) | inactive
2 | CC12CCC(C(=O)C1=O)C2(C)C (stereo not given) | inactive
3 | CCNS(=O)(=O)c1ccc(C)cc1 | inactive
4 | CCOC(=O)c1ccccc1 | inactive
5 | CC1=C(C/C=C(\C)CCC[C@H](C)CCC[C@H](C)CCCC(C)C)C(=O)c2ccccc2C1=O | inactive
6 | CN(C)C(=O)Oc1cccc([N+](C)(C)C)c1 | inactive
7 | CCN(Cc1ccccc1)c1ccccc1 | inactive
8 | CCOC(=O)C1=NOC(c2ccccc2)(c2ccccc2)C1 | inactive
9 | N[C@@H](CCC(=O)O)C(=O)O | inactive
10 | CCOc1ccc2nc(S(N)(=O)=O)sc2c1 | inactive
11 | C=CN1CCCCCC1=O | inactive
12 | CC(=O)C1CCCCC1=O (stereo not given) | inactive
13 | CC1(C)[C@@H]2CC[C@@]1(C)[C@H](O)C2 | inactive
14 | NC(=O)Cc1cccc2ccccc12 | inactive
15 | Cc1ccccc1N=C(N)N=C(N)N | inactive
16 | CCO[Si](OCC)(OCC)c1ccccc1 | inactive
17 | O=C(CO)[C@@H](O)[C@H](O)[C@@H](O)CO | inactive
18 | NCCCC[C@H](N[C@@H](CCc1ccccc1)C(=O)O)C(=O)N1CCC[C@H]1C(=O)O | inactive
19 | CC[N+](C)(CC)CCOC(=O)C1c2ccccc2Oc2ccccc21 | inactive
20 | CC(C)(C)C(=O)Oc1ccc(S(=O)(=O)Nc2ccccc2C(=O)NCC(=O)O)cc1 | inactive

Row | SMILES | outcome
21 | COCCOCC(OC)OC | inactive
22 | CC(C)COC(=O)c1ccc(N)cc1 | inactive
23 | CCCCCCCC1CCCC1=O (stereo not given) | inactive
24 | C[N+](C)(C)CCCCCCCCCC[N+](C)(C)C | inactive
25 | Cc1ccc(C(=O)c2ccc(CC(=O)O)n2C)cc1 | inactive
26 | O=S(=O)(O)c1cccc(S(=O)(=O)O)c1 | inactive
27 | O=S(=O)(O)c1cccc2c(S(=O)(=O)O)cccc12 | inactive
28 | CCCC(C)C(=O)OCC (stereo not given) | inactive
29 | CN1CC(=O)N/C1=N/C(=O)Nc1cccc(Cl)c1 | inactive
30 | C1CCC2=NCCCN2CC1 | inactive
31 | CCCCOCCOC(=O)CCCCCCCCC(=O)OCCOCCCC | inactive
32 | CCCCCC(=O)OCCc1ccccc1 | inactive
33 | Cc1onc(-c2c(Cl)cccc2Cl)c1C(=O)Cl | inactive
34 | [O-][n+]1cccc(CO)c1 | inactive
35 | CCNC(=O)[C@@H]1CCCN1C(=O)[C@H](CCCN=C(N)N)NC(=O)[C@H](CC(C)C)NC(=O)CNC(=O)[C@H](Cc1ccc(O)cc1)NC(=O)[C@H](CO)NC(=O)[C@H](Cc1c[nH]c2ccccc12)NC(=O)[C@H](Cc1cnc[nH]1)NC(=O)[C@@H]1CCC(=O)N1 ([pGlu]HWSYGLRP-NHEt) | inactive
36 | CC(C)=CCC/C(C)=C/C#N | inactive
37 | CCC(=O)OCc1ccccc1 | inactive
38 | C=CC(C)(CCC=C(C)C)OC(=O)CC (stereo not given) | inactive
39 | CC(C)c1ccc2ncccc2c1 | inactive
40 | c1coc(CNc2ncnc3nc[nH]c23)c1 | inactive
